In the supplement of paper PMC4166925:
± gives the standard deviation of the averaged measurements. Over roughly 33,000 sequences, “E-score (dimensionless, -0.5 to 0.5)” has its median near -0.046; the highest 2% begin near 0.36. For the sample, the highest values were picked, then their nearest neighbours and some sequences at random.

Test system: T1, SpTbr T-box DNA-binding domain (GST fusion)
T1 sequence: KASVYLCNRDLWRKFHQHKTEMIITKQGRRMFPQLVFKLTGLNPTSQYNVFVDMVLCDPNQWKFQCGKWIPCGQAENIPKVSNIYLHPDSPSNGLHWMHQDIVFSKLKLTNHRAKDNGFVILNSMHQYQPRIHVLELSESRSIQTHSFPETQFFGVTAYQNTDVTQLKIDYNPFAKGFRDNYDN
Assay: PBM E-score of 8-mer (E-score (dimensionless, -0.5 to 0.5)); Tbr is Tbrain of the sea star Patiria miniata (Pm) or the sea urchin Strongylocentrotus purpuratus (Sp); higher = stronger binding preference
Settings: the construct has about 5 more residues each side
Method: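 Universal protein-binding microarray (Agilent AMADID 016060, 60-bp probes with a 35-bp variable region) incubated with 200 nM GST-fused Strongylocentrotus purpuratus Tbr T-box DNA-binding domain (residues 362-554) in PBS pH 7.5. Scored for every ungapped 8-mer (given with its reverse complement) as E-score (range -0.5 to 0.5; >0.45 counts as bound) and Z-score of median probe intensity. Two replicate arrays (datasets 1 and 2).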
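Further: protein at 200 nM in PBS on universal double-stranded arrays.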

Row | Sequence | PBM E-score of 8-mer
1 | ATCACATC | 0.109 ± 0.02
2 | TCTCGAAA | -0.0659 ± 0.035
3 | AGTCACGA | 0.152 ± 0.0034
4 | AACACATT | 0.383 ± 0.024
5 | ATTTGTGG | 0.075 ± 0.012
6 | AGCCCCCT | -0.356 ± 0.013
7 | CTCGTCAA | 0.201 ± 0.0083
8 | GTCTCTCA | 0.0648 ± 0.045
9 | AGGCAGAT | -0.0669 ± 0.075
10 | AGGCGTGC | 0.236 ± 0.052
11 | AGGGACGA | 0.053 ± 0.072
12 | ACGTGTTA | 0.431 ± 0.015
13 | CAGTGTCA | 0.3068 ± 0.002
14 | CGCACTTA | 0.329 ± 0.0023
15 | ACTTTTCT | 0.00466 ± 0.018
16 | GACCCGTA | -0.0138 ± 0.012
17 | ACACACGA | -0.00198 ± 0.078
18 | AATCTGAT | -0.25 ± 0.015
19 | AAAAGGTC | -0.00656 ± 0.018
20 | ACAACACC | 0.424 ± 0.011
21 | ACGCGCCG | 0.227 ± 0.11
22 | ATACGCAC | 0.153 ± 0.063
23 | ACACGTCT | 0.342 ± 0.0038
24 | CTCCAAGA | -0.0401 ± 0.032
25 | ATCTATGC | -0.197 ± 0.03

Row | Sequence | PBM E-score of 8-mer
26 | ATCACCCC | 0.232 ± 0.013
27 | CTACTACC | -0.112 ± 0.033
28 | GAACGCCC | 0.138 ± 0.0086
29 | ACTGTCTG | 0.126 ± 0.021
30 | GCGTCGAC | 0.114 ± 0.082
31 | AGATCTTC | 0.0938 ± 0.043
32 | CACCTTGG | 0.45 ± 0.005
33 | TGCGAGAA | 0.36401 ± 0.00027
34 | ATGTGACA | 0.409 ± 0.0051
35 | GGCCCAGA | -0.2892 ± 0.0023
36 | AGAGAGAG | 0.0384 ± 0.024
37 | CACCTCGC | 0.439 ± 0.012
38 | CACCCCCC | 0.184 ± 0.003
39 | AACACAGC | 0.115 ± 0.086
40 | AACTTTCG | 0.00917 ± 0.0092
41 | AGTTGACC | -0.106 ± 0.098
42 | GCTAACAC | 0.417 ± 0.0044
43 | AAGTGCGA | 0.483 ± 0.0069
44 | GCTTTGCA | 0.0233 ± 0.069
45 | GCTACCTA | -0.0771 ± 0.051
46 | CGCGTCAC | 0.277 ± 0.039
47 | CTTTCACC | 0.0179 ± 0.03
48 | CGCTCAAA | 0.00388 ± 0.065
49 | GGCGTGCA | 0.0836 ± 0.055
50 | ATGTGCTA | 0.328 ± 0.024

Row | Sequence | PBM E-score of 8-mer
51 | CTTTCAAA | -0.203 ± 0.0062
52 | ACACTCCG | 0.367 ± 0.023
53 | CGCCCGTC | 0.0569 ± 0.029
54 | CCTGTGAG | 0.24582 ± 4.2e-05
55 | ACACCTTG | 0.4831 ± 0.0013
56 | TCAAGGAA | -0.0393 ± 0.033
57 | ACCCTCGG | -0.124 ± 0.045
58 | CACCTTCA | 0.412 ± 0.0047
59 | ATGGTGTC | 0.392 ± 0.005
60 | AGCGCACG | 0.137 ± 0.04
61 | CCCACTCG | 0.05 ± 0.13
62 | GGTAGGCA | -0.079 ± 0.028
63 | AAGGGCCA | -0.259 ± 0.0051
64 | AAGTGAGG | 0.2725 ± 0.0021
65 | GCAGGTAA | -0.0374 ± 0.063
66 | CTAGCACC | 0.415 ± 0.014
67 | GGTGCGAC | 0.452 ± 0.0081
68 | CTTCACAA | 0.32 ± 0.0058
69 | GTTGACGA | 0.279 ± 0.0033
70 | AGGGTGTC | 0.401 ± 0.015
71 | CTGCGTGA | 0.172 ± 0.033
72 | AAAAGGTA | -0.207 ± 0.011
73 | ACGCCTCT | 0.30412 ± 0.00015
74 | CACCTGGA | 0.297 ± 0.025
75 | CCCCTACG | -0.185 ± 0.019

Row | Sequence | PBM E-score of 8-mer
76 | CTCTTCAC | 0.292 ± 0.018
77 | GGTGTTAA | 0.472 ± 0.0062
78 | ATTGTCGC | 0.263 ± 0.028
79 | GTTGCGAA | 0.393 ± 0.0099
80 | GATTCACC | -0.0546 ± 0.0018
81 | CTAACACA | 0.354 ± 0.0043
82 | GACAGTGC | 0.152 ± 0.025
83 | AGCACCCT | 0.202 ± 0.025
84 | CTCCACAC | 0.37 ± 0.0083
85 | ATTCGCAA | 0.29 ± 0.016
86 | AGTGATAA | 0.278 ± 0.067
87 | AACTCTGA | -0.0644 ± 8.5e-05
88 | TGGGCGAA | -0.169 ± 0.019
89 | GCTTCGCA | 0.358 ± 0.017
90 | GCTGTTAA | 0.162 ± 0.0053
91 | CTTAACAA | 0.243 ± 0.0056
92 | AGAGCCAG | 0.0237 ± 0.035
93 | GGGCGAAC | -0.0364 ± 0.016
94 | CTGATGCA | 0.0385 ± 0.021
95 | AGGGGGTG | 0.269 ± 0.055
96 | AGGTGGCG | 0.401 ± 0.011
97 | AATAGGTC | -0.154 ± 0.017
98 | AGTGCTAC | 0.245 ± 0.027
99 | GTGTGCTA | 0.268 ± 0.025
100 | GGGTGCAA | 0.271 ± 0.017

Row | Sequence | PBM E-score of 8-mer
101 | AAGGCGTC | 0.372 ± 0.035
102 | CAAGCTAC | -0.147 ± 0.014
103 | AAGAATGT | -0.0437 ± 0.045
104 | GGCGTCAC | 0.373 ± 0.024
105 | CAACACGC | 0.203 ± 0.0098
106 | GTTCACAA | 0.376 ± 0.02
107 | ACTTTCAA | 0.0855 ± 0.0062
108 | AGGTGCAA | 0.414 ± 0.005
109 | CTCGACAC | 0.3634 ± 0.0018
110 | AATAGCAT | -0.0159 ± 0.004
111 | AGACCTCT | -0.281 ± 0.035
112 | GGCACCGA | -0.122 ± 0.1
113 | ATGAGAAA | -0.221 ± 0.031
114 | TATGTACA | -0.174 ± 0.083
115 | AGAGTTTC | -0.243 ± 0.052
116 | CTCTCACA | 0.3477 ± 0.0025
117 | GCTCACAA | 0.174 ± 0.018
118 | CCACACCA | 0.314 ± 0.057
119 | CGTTAACG | 0.372 ± 0.0041
120 | TGCGACAA | 0.271 ± 0.022
121 | CAGATTGA | -0.076 ± 0.021
122 | AAACGTGT | 0.368 ± 0.018
123 | CCCCTAAG | -0.17 ± 0.067
124 | AACTTGCG | 0.198 ± 0.0091
125 | CTTTCAGC | -0.162 ± 0.032

Row | Sequence | PBM E-score of 8-mer
126 | GAACACTA | 0.013 ± 0.018
127 | TGCGCTAA | 0.191 ± 0.035
128 | CGGTGTGC | 0.0403 ± 0.015
129 | GTCAATAA | 0.129 ± 0.034
130 | AGCGGTGC | -0.00638 ± 0.018
131 | CGCGCCTC | 0.365 ± 0.039
132 | CGGTGTCA | 0.398 ± 0.02
133 | CTGCGAAG | 0.2479 ± 0.0022
134 | ATGTCACA | 0.3087 ± 0.00058
135 | ACAAGGTG | 0.425 ± 0.0045
136 | CGAACAGA | 0.0582 ± 0.028
137 | CGATACCC | -0.00698 ± 0.068
138 | ATCGCGAC | 0.271 ± 0.036
139 | GAGACCTC | -0.305 ± 0.013
140 | ATAGCACA | 0.156 ± 0.06
141 | ATACTAGA | -0.222 ± 0.11
142 | TAACCAGA | -0.055 ± 0.015
143 | GGTCAGAC | -0.274 ± 0.051
144 | CGAGGGCC | -0.127 ± 0.057
145 | ATTGCGAC | -0.0335 ± 0.048
146 | ATAGCCGG | -0.203 ± 0.015
147 | AAGCTATA | -0.0728 ± 0.05
148 | ACAAAGCC | -0.0854 ± 0.036
149 | CTAGATAA | -0.00975 ± 0.025
150 | CACCTTGA | 0.367 ± 0.042

Row | Sequence | PBM E-score of 8-mer
151 | CCTAGGCC | -0.0372 ± 0.013
152 | GGTCTCAA | -0.0536 ± 0.098
153 | TTATTGAA | -0.142 ± 0.024
154 | CGTGAACA | 0.3774 ± 0.003
155 | CTTAGCAC | 0.364 ± 0.0057
156 | AGACGACT | -0.202 ± 0.093
157 | ACTGTCAA | 0.183 ± 0.035
158 | GTCTCAGA | -0.0914 ± 0.014
159 | AGGCGAGC | -0.233 ± 0.11
160 | GTGCCATA | 0.222 ± 0.024
161 | CGATGCAG | -0.164 ± 0.022
162 | GGTGCCAA | 0.447 ± 0.0064
163 | GGTGTAGA | 0.35 ± 0.009
164 | AGTGTTCC | 0.0182 ± 0.013
165 | TCACGCCA | 0.403 ± 0.0053
166 | ATTGTCAC | 0.399 ± 0.013
167 | CAGTGAGA | 0.157 ± 0.062
168 | ATGTGAAA | 0.263 ± 0.03
169 | GGCAACAC | 0.3658 ± 0.00072
170 | CTCCACAA | 0.136 ± 0.0093
171 | CTCACGCC | 0.397 ± 0.039
172 | AAAGGTAC | -0.0923 ± 0.05
